In PubChem BioAssay (NCI):
This is part of a sample that, as a whole, favours compounds with a hit. Of some 79,000 tested, about 15% had one in any assay. Calls of active or inactive are those of the source. Rule as the data show it: active = growth inhibition above about 70%; inactive = the rest.

Key:
[1] = NCI Yeast Anticancer Drug Screen. Data for the wt1 strain (AID 149);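 also: 0% = growth of vehicle-treated wt1 cultures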; details: S. cerevisiae wt1 strain (SPY 50644) growth inhibition, active compounds read high
In short: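 Using yeast strain wt1, compound-induced growth inhibition was determined against vehicle-treated cultures.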

[2] = NCI Yeast Anticancer Drug Screen. Data for the rad50EPP+ strain (AID 151);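 also: 0% = growth of vehicle-treated control cultures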; details: S. cerevisiae rad50 mutant strain, active compounds read high
In short: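 Compounds were applied to the rad50EPP+ yeast strain, which bears a defined DNA repair alteration, and growth inhibition was determined relative to vehicle-treated cultures.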

[3] = NCI Yeast Anticancer Drug Screen. Data for the mgt1 strain (AID 153); details: S. cerevisiae mgt1 mutant growth inhibition, active compounds read high
In short: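 Strain: mgt1 yeast, one of a set carrying defined DNA damage repair or cell cycle control alterations. Compound-treated growth compared with vehicle.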

[4] = NCI Yeast Anticancer Drug Screen. Data for the rad50 strain (AID 155);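 also: 0% = growth of vehicle-only cultures of the same strain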; details: S. cerevisiae rad50 strain growth inhibition, active compounds read high
In short: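 Relative growth inhibition (compound vs vehicle) was measured in yeast with a defined repair-gene alteration.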

[5] = NCI Yeast Anticancer Drug Screen. Data for the mec2-1 strain (AID 157); details: S. cerevisiae mec2-1 strain, active compounds read high
In short: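 Strain: mec2-1 (DNA repair/cell cycle alteration). Compound exposure, then growth measured; inhibition expressed relative to vehicle.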

[6] = NCI Yeast Anticancer Drug Screen. Data for the rad14 strain (AID 159);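 also: 0% = growth of vehicle-treated control cultures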; details: S. cerevisiae rad14 strain growth inhibition, active compounds read high
In short: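 Screen for anticancer potential: a yeast strain altered in DNA damage repair is grown with compound, and reduced growth is quantified against vehicle controls.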

[7] = NCI Yeast Anticancer Drug Screen. Data for the sgs1 mgt1 strain (AID 161);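 also: 0% = growth of cultures given vehicle only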; details: S. cerevisiae sgs1 mgt1 strain, active compounds read high
In short: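 Read-out: growth inhibition vs vehicle controls. Cells: mutant yeast strain deficient in DNA damage repair.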

[8] = NCI Yeast Anticancer Drug Screen. Data for the CLN2oe strain (AID 163);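 also: 0% = growth of vehicle-only control cultures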; details: S. cerevisiae CLN2oe strain, active compounds read high
In short: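 Growth of a genetically modified yeast strain is measured after compound exposure and compared with cultures given vehicle alone.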

[9] = NCI Yeast Anticancer Drug Screen. Data for the cln2 rad14 strain (AID 165);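 also: 0% = growth equal to vehicle treated cultures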; details: S. cerevisiae cln2 rad14 strain, active compounds read high
In short: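 Compounds are applied to the cln2 rad14 yeast strain, and growth is then compared with that of vehicle-treated cultures to give inhibition.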

[10] = NCI Yeast Anticancer Drug Screen. Data for the bub3 strain (AID 167); details: S. cerevisiae bub3 mutant strain, active compounds read high
In short: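 Screening used yeast with an engineered genetic alteration affecting cell cycle control. Compound-exposed cultures were compared with vehicle cultures, and reduced growth was taken as inhibition.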

[11] = NCI Yeast Anticancer Drug Screen. Data for the wt2 strain (AID 169);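 also: 0% = growth of vehicle-treated yeast cultures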; details: S. cerevisiae wt2 strain growth inhibition, active compounds read high
In short: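 This strain belongs to a panel of yeast strains with defined genetic alterations in DNA damage repair or cell cycle control. Compounds are applied, and growth inhibition is measured against vehicle-treated cultures.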

[12] = NCI Yeast Anticancer Drug Screen. Data for the sgs1 strain (AID 173);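 also: 0% = growth of vehicle-only control cultures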; details: S. cerevisiae sgs1 mutant, active compounds read high
In short: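 Growth of a yeast strain bearing a defined genetic alteration is measured after compound treatment. Inhibition is expressed relative to vehicle-only controls.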

[13] = NCI Yeast Anticancer Drug Screen. Data for the mlh1 rad18 strain (AID 175); details: S. cerevisiae mlh1 rad18 strain growth inhibition, active compounds read high
In short: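 Read-out is yeast growth inhibition, calculated against vehicle-only controls. The compound was applied to a strain engineered with DNA damage repair alterations.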

[14] = NCI Yeast Anticancer Drug Screen. Data for the rad18 strain (AID 177); details: S. cerevisiae rad18 mutant growth inhibition, active compounds read high
In short: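 Growth of the mutant yeast strain after compound exposure, normalised to vehicle-only cultures.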

[15] = at 5.0 µM (retest, dose inferred, filed as 0.5)
[16] = at 50.0 µM (retest, dose inferred, filed as 5.0)

Measured: growth inhibition

S=C1NC2=C(CSC/C2=C\c2ccc(Cl)cc2)C(c2ccc(Cl)cc2)N1 (stereo unspecified)
active: [1]; at 100.0 µM 76% | [3]; at 33.0 µM 72% | [3]; at 100.0 µM 82% | [4]; at 33.0 µM 74% | [4]; [16] 94% | [4]; at 50.0 µM 92.9% | [4]; at 100.0 µM 71% | [5]; [16] 95% | [5]; at 50.0 µM 83.7% | [5]; at 100.0 µM 77% | [6]; at 33.0 µM 71% | [6]; at 100.0 µM 74% | [7]; [16] 92% | [7]; at 50.0 µM 96.5% | [8]; at 100.0 µM 71% | [9]; [16] 92% | [9]; at 50.0 µM 95.2% | [10]; [16] 96% | [10]; at 50.0 µM 94.8% | [10]; at 100.0 µM 77% | [11]; at 100.0 µM 83% | [12]; at 33.0 µM 84% | [12]; at 100.0 µM 87% | [13]; [16] 96% | [13]; at 50.0 µM 90.7% | [14]; at 100.0 µM 73%
inactive: [1]; at 1.2 µM 8% | [1]; at 3.7 µM 19% | [1]; at 11.0 µM 24% | [1]; at 33.0 µM 61% | [2]; at 1.2 µM -3% | [2]; at 3.7 µM 12% | [2]; at 11.0 µM 12% | [2]; at 33.0 µM 16% | [2]; at 100.0 µM 9% | [3]; at 1.2 µM 29% | [3]; at 3.7 µM 31% | [3]; at 11.0 µM 44% | [4]; at 1.2 µM 20% | [4]; at 3.7 µM 42% | [4]; [15] -9% | [4]; at 11.0 µM 56% | [5]; at 1.2 µM 0% | [5]; at 3.7 µM -1% | [5]; [15] 5% | [5]; at 11.0 µM 24% | [5]; at 33.0 µM 61% | [6]; at 1.2 µM 11% | [6]; at 3.7 µM 26% | [6]; at 11.0 µM 38% | [7]; [15] 6% | [8]; at 1.2 µM -14% | [8]; at 3.7 µM 14% | [8]; at 11.0 µM 28% | [8]; at 33.0 µM 44% | [9]; [15] 11% | [10]; at 1.2 µM -39% | [10]; at 3.7 µM -7% | [10]; [15] -7% | [10]; at 11.0 µM 16% | [10]; at 33.0 µM 56% | [11]; at 1.2 µM 25% | [11]; at 3.7 µM 31% | [11]; at 11.0 µM 39% | [11]; at 33.0 µM 68% | [12]; at 1.2 µM 42% | [12]; at 3.7 µM 45% | [12]; at 11.0 µM 66% | [13]; [15] 16% | [14]; at 1.2 µM 15% | [14]; at 3.7 µM 25% | [14]; at 11.0 µM 28% | [14]; at 33.0 µM 63%

Nc1cccc2cc(Cl)cnc12
inactive: [1]; at 1.2 µM -26% | [1]; at 3.7 µM -26% | [1]; at 11.0 µM -28% | [1]; at 33.0 µM -23% | [1]; at 100.0 µM 63% | [2]; at 1.2 µM -3% | [2]; at 3.7 µM 5% | [2]; at 11.0 µM 11% | [2]; at 33.0 µM 39% | [3]; at 1.2 µM -2% | [3]; at 3.7 µM -2% | [3]; at 11.0 µM 7% | [3]; at 33.0 µM 10% | [3]; at 100.0 µM 64% | [4]; at 1.2 µM 18% | [4]; at 3.7 µM 24% | [4]; [15] 62% | [4]; at 11.0 µM 31% | [4]; at 33.0 µM 47% | [5]; at 1.2 µM 12% | [5]; at 3.7 µM 10% | [5]; [15] 53% | [5]; at 11.0 µM 13% | [5]; at 33.0 µM 7% | [5]; at 50.0 µM 20.9% | [6]; at 1.2 µM -36% | [6]; at 3.7 µM -31% | [6]; at 11.0 µM -36% | [6]; at 33.0 µM -31% | [6]; at 100.0 µM 58% | [7]; [15] 3% | [7]; [16] 10% | [7]; at 50.0 µM 59.7% | [8]; at 1.2 µM 2% | [8]; at 3.7 µM -4% | [8]; at 11.0 µM -23% | [8]; at 33.0 µM -16% | [8]; at 100.0 µM 38% | [9]; [15] 52% | [9]; [16] 41% | [9]; at 50.0 µM 49.3% | [10]; at 1.2 µM 3% | [10]; at 3.7 µM 10% | [10]; [15] 41% | [10]; at 11.0 µM 8% | [10]; at 33.0 µM 13% | [10]; [16] 18% | [10]; at 50.0 µM 38.5% | [11]; at 1.2 µM -34% | [11]; at 3.7 µM -18% | [11]; at 11.0 µM -20% | [11]; at 33.0 µM -15% | [11]; at 100.0 µM 34% | [13]; [15] 55% | [13]; at 50.0 µM 67.3% | [14]; at 1.2 µM 13% | [14]; at 3.7 µM 27% | [14]; at 11.0 µM 61%
active: [2]; at 100.0 µM 76% | [4]; [16] 98% | [4]; at 50.0 µM 71% | [4]; at 100.0 µM 87% | [5]; [16] 98% | [5]; at 100.0 µM 78% | [10]; at 100.0 µM 81% | [13]; [16] 100% | [14]; at 33.0 µM 82% | [14]; at 100.0 µM 90%
